TDP1 inh: qHTS Assay for Inhibitors of Tyrosyl-DNA Phosphodiesterase (TDP1); Tyrosyl-DNA phosphodiesterase 1 (Homo sapiens), Q9NUW8; recombinant TDP1, AlphaScreen DNA substrate cleavage; Potency, µM (top dose mostly 130 µM), inactives show at the highest dose activity change, negative = inhibition, usual class: inhibitors; actives 0.28% (n = 350,000); AID 485290, 2010; also: nearly all actives have a fitted effect of over 40% in size
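Signal: AlphaScreen proximity between streptavidin donor and anti-FITC acceptor beads on intact substrate. Reaction: Tdp1 1 nM, substrate 15 nM final, 5 min RT after 15 min compound preincubation.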
Gal4-VP16 FLuc: VP16 counterscreen qHTS for inhibitors of ROR gamma transcriptional activity; Potency, µM (highest dose often 53.6 µM), inactives show at the top dose activity, negative = inhibition, most hits filed as inhibitors; actives 3.5% (n = 310,000); Drosophila S2 Gal4-VP16 UAS-luciferase, luminescence, 20 h;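 also: Gal4-VP16 expression switched on by copper sulfate through the metallothionein promoter; nearly all actives have a fitted effect of over 50% in size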
TDP1 cell noCPT: qHTS for Inhibitors of human tyrosyl-DNA phosphodiesterase 1 (TDP1): qHTS in cells in absence of CPT; Potency, µM (doses to about 46.2 µM), for the others: at the top dose activity change, negative = growth inhibition, usual class: inhibitors; actives 15% (n = 420,000); DT40 Tdp1-/- hTDP1 cells, no CPT, ATP luminescence, 48 h; also: nearly all actives have a fitted effect of over 55% in size
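Compound effects on proliferation are scored in DT40 Tdp1-/-;hTDP1 cells in the absence of CPT. ATP levels (CellTiter-Glo luminescence) are recorded after a ≥48 hr, 37 °C incubation.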
DT40 TDP1 CPT: qHTS for Inhibitors of human tyrosyl-DNA phosphodiesterase 1 (TDP1): qHTS in cells in presence of CPT | Potency, µM (doses to about 46.2 µM), for the others: top-dose activity change, negative = growth inhibition, usual class: inhibitors | actives 12% (n = 420,000) | AID 686979, 2013 | chicken DT40 Tdp1-/-;hTDP1 cells + 20 nM CPT, ATP luminescence, 48 h; also: nearly all actives have a fitted effect of over 55% in size
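Chicken DT40 Tdp1-/- cells complemented with human TDP1, 400 cells/well, exposed to compounds plus 20 nM camptothecin for at least 48 h at 37 C; viability read as ATP content by CellTiter-Glo luminescence.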
RORgamma inh: qHTS for inhibitors of ROR gamma transcriptional activity; actives 5.4% (n = 310,000); Drosophila S2 Gal4-RORgamma UAS-luciferase reporter, 20 h; AID 2551, 2010; Nuclear receptor ROR-gamma (Mus musculus), P51450; Potency, µM (highest dose often 53.6 µM), for inactives: top-dose activity change, negative = inhibition, hits mostly inhibitors; also: nearly all actives have a fitted effect of over 60% in size
Target sequence (P51450 whole entry, looked up, the tested form may be a part): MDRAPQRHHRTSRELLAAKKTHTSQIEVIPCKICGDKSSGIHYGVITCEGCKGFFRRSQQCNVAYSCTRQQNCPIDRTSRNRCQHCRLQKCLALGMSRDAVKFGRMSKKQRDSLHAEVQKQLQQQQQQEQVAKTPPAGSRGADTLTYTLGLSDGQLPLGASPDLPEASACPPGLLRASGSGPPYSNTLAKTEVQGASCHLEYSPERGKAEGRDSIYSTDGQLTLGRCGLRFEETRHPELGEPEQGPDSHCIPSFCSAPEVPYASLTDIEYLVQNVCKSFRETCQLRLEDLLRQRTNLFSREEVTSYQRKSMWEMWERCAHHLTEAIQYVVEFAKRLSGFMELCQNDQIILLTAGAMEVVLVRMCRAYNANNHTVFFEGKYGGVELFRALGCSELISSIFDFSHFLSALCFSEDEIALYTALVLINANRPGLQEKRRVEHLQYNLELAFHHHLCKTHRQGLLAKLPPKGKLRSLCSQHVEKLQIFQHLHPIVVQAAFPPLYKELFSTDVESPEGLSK
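Using a luciferase readout, inhibitors were identified by reduced reporter activity in Drosophila cells coexpressing a copper-inducible Gal4–ROR gamma fusion and UAS-driven Photinus luciferase, incubated 20 hr after 700 uM copper sulfate.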
* = called active by the depositor; ? = inconclusive; nt = no result given; [ ] = remark or other dose. Sampled rows, rich in hits. Any-hit rate of the full collection: about 19%. Calls follow the shape of the dose curve; as a rule, active = well fitted curve in the direction sought with a large enough effect; inconclusive = small, poorly fitted or top-dose-only effect, or another doubt; inactive = no such curve, though single readings can be large; an effect the other way counts as inactive or inconclusive. % is scaled to controls: 0 for no effect and ±100 for the full control effect; potency is read from the fitted curve at half-maximal effect.

SMILES	TDP1 inh	Gal4-VP16 FLuc	TDP1 cell noCPT	DT40 TDP1 CPT	RORgamma inh
Cc1cccc(OCC(=O)Nc2nc3c(s2)CC(C(C)(C)C)CC3)c1C (stereo not given)	0%	nt	18µM*	16µM*	nt
O=C(c1ccc(Cl)cc1)c1c[nH]cc1-c1ccccc1	4%[56.1 µM]	-14%	-8%	?	-2%
Cc1ccc(-n2ncc3c(NNC(=O)c4ccccc4C)ncnc32)cc1	13%	nt	?	?	nt
Cc1ccc(S(=O)(=O)N2CC3(O)CN(C(=O)OC(C)C)N(C(=O)OC(C)C)CC3(OC(=O)NCC3CCCCC3)C2)cc1 (stereo not given)	nt	nt	?	16µM*	nt
CN1c2ccc([N+](=O)[O-])cc2N(C)C1(C)c1ccccc1 (stereo not given)	14%	?	?	?	?
COc1ccccc1CN1CCC2(CC1)CCN(C(=O)c1cccc(F)c1)CC2	nt	-4%	1%	-3%	-29%
CCCC1CCC(c2ccc(/C(N)=N/O)cc2)CC1 (stereo not given)	-2%	-10%	15µM*	?	3%
Cc1cccnc1C(c1ccc(F)cc1)N(C)C(=O)C1CCN(CCOc2ccc(Cl)cc2Cl)CC1 (stereo not given)	nt	nt	21µM*	26µM*	nt
CCCCCn1c(-c2cccc(C)c2)nc2ccccc21	3%	nt	?	?	nt
N#Cc1c(-c2ccccc2)nc(SCc2nc(N)nc(N3CCCCC3)n2)[nH]c1=O	2%	4%	?	12µM*	-27%
O=C(CN1c2ccccc2Sc2ccccc21)N/N=C/c1ccc(Cl)cc1	nt	-1%	?	?	28%
Cn1c(SCC(=O)Nc2nc3ccccc3s2)ncc(C(=O)Nc2ccccc2)c1=O	-8%	nt	1%	0%	nt
C/C(=N\NC(=O)c1nn(C)c(C)c1Br)c1cccc(NC(=O)c2ccc(F)cc2)c1	3%	-13%	16µM*	?	-2%
O=C(/C=C/c1ccc2c(c1)OCO2)NC1CCCC1	nt	1%	-2%	1%	?
COc1ccc(/C=C(/C#N)c2nc(-c3ccc(-c4ccccc4)cc3)cs2)cc1OC	-1%[12.3 µM]	nt	12µM*	?	nt
CN(C)CCCN=C(NO)c1ccc(Cl)cc1Cl	5%	-5%	-5%	9%	27%
CCn1c(=O)c2cc(C(=O)N(C)CC(OC)OC)sc2c2ccccc21	nt	7%	?	?	23%
O=C(C[C@@H]1C[C@@H]2c3cc(NS(=O)(=O)c4ccc(F)cc4)ccc3O[C@@H]2[C@@H](CO)O1)NC1CCCCC1	nt	nt	18µM*	?	nt
Cc1cccc(CNC(=O)c2oc3c(c2C)-c2nn(Cc4ccccc4Cl)cc2CC3)c1	3%	nt	21µM*	?	nt
OC1c2cc(Br)ccc2N=C2CCCN21 (stereo not given)	nt	-7%	18µM*	12µM*	23%
O=C(N/N=C/c1ccco1)c1cnccn1	-3%	4%	-5%	-23%	3%
CN(C)S(=O)(=O)c1cccc(C(=O)N=C2N=C3C=CC(Cl)=CN3Cc3ccccc32)c1	nt	?	16µM*	?	-28%
COc1ccc(-c2sc(C(=O)c3ccc(Cl)cc3Cl)cc2CC(=O)O)cc1	nt	0%	?	?	13%
CC1=C(C#N)c2nc(N)c(C#N)c(C)c2/C1=C\c1ccc(C)cc1	10%	?	nt	nt	2%
O=C(NCc1ccc(F)cc1)C1CCCN(C(=O)Nc2ccc(F)cc2)C1 (stereo not given)	10%	-10%	-32%	4%	0%
SMILES	TDP1 inh	Gal4-VP16 FLuc	TDP1 cell noCPT	DT40 TDP1 CPT	RORgamma inh
CCCCn1nnnc1C(c1cc2ccccc2o1)N1CCOCC1 (stereo not given)	nt	nt	-21%	2%	nt
COc1ccc(CCNC(=O)C(=O)NCC2OCCN2S(=O)(=O)c2ccc(Cl)cc2)cc1OC (stereo not given)	nt	?	18µM*	?	-14%
CC1=NN(C(=O)Cc2ccccc2)C(O)(c2cccnc2)C1 (stereo not given)	8%	7.9µM*	5.2µM*	4.6µM*	6.3µM*
Cc1cc(C)nc(SC/C=C/c2ccccc2)n1	nt	-1%	-29%	-25%	31%[1.91 µM]
COc1ccc(-c2cccc(NS(=O)(=O)c3ccc([N+](=O)[O-])cc3)c2)nn1	1%	nt	?	?	nt
COC(=O)[C@@]12CCCCN1[C@H](c1ccc(-c3ccc4c(c3)OCO4)c(OC)c1)[C@@H]1C(=O)N(C)C(=O)[C@@H]12	3%	nt	?	?	nt
CCOC(=O)c1cc(C(C)=O)n2ccccc12	-1%	-4%	1%	-3%	-16%
CCN(CC)c1ccc2c(c1)oc(=O)c1c(Cl)cc(=O)oc12	nt	?	5.2µM*	2.6µM*	?
O=C(NCCO)c1cc2c([nH]c3ccccc32)c(-c2ccccc2)n1	nt	-2%	16µM*	?	-10%
CCc1cc2c(=O)c(-c3nc4ccccc4n3C)c(COCC(=O)O)oc2cc1OC(=O)C(C)(C)C	8%	-24%	-7%	-18%	4.5µM*
Cc1ccc(Cl)cc1NC(=O)C[n+]1ccc(Cc2ccc([N+](=O)[O-])cc2)cc1	5%	-7%	5.2µM*	5.8µM*	-13%
COc1cc(-c2noc(C)c2-c2ccc3[nH]ccc3c2)cc(OC)c1OC	nt	12%	1.8µM*	1.5µM*	?
CC(=O)c1ccc(N2CCN(C(=O)c3ccc(NC(=O)C4CCCO4)cc3)CC2)cc1 (stereo not given)	3%	nt	?	-20%	-1%[0.365 µM]
Cc1ccc2c(c1)c1c(c(=O)n(-c3ccccc3C)c(=O)n1CC(=O)N1CCCC1)n2C	0%	nt	?	?	nt
Cc1cccc(N(C(=O)Cn2nnc(-c3ccc(F)cc3)n2)C(C(=O)NC(C)(C)C)c2ccncc2)c1 (stereo not given)	3%	-4%	-19%	-29%	11%
COC(=O)c1ccccc1NC(=O)Nc1ccc2c(c1)OCO2	-3%	4%	6%	0%	34%
COc1ccccc1N1CCN(C(=O)CN2C(=O)COc3ccc(S(=O)(=O)N4CCCC4)cc32)CC1	4%	nt	nt	nt	nt
COc1ccc(NC(=O)c2nc(C)c(C3(C)CC(c4cccnc4)=NO3)s2)cc1 (stereo not given)	8%	-5%	3.7µM*	5.8µM*	27%
O=C(COC(=O)Cc1ccc(Br)cc1)NC1CCCCC1	7%	3%	-20%	-1%	-10%
O=C(Nc1ccc(O)cc1)c1cc2n(n1)C(C(F)(F)F)CC(c1ccco1)N2 (stereo not given)	4%	0%	7.3µM*	9.2µM*	4%

Screens (PubChem BioAssay)
